3T3 cytotox – kills NIH 3T3 cells; NIH 3T3 viability, CellTiter-Glo ATP luminescence, 48-72 h; Potency, µM (series often up to 96.7 µM), inactives show top-dose activity change, negative = cytotoxicity, actives largely listed as inhibitors; 94,000 tested, 4.3% active; AID 1345082; note: % is set by controls: 0 for no effect and ±100 for the full control effect; nearly all actives have a fitted effect of over 55% in size
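Cytotoxicity was measured by CellTiter-Glo ATP luminescence after 48 or 72 h compound exposure at 37 °C. Mouse NIH 3T3 fibroblasts were seeded at 400 cells/well and dosed by 23 nL pin transfer.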
FLuc inh-1 – Photinus pyralis luciferase inhibition. P08659. purified P. pyralis luciferase, luminescence, biochemical. Potency, µM (highest dose often 115 µM), usual class: inhibitors. 76,000 tested, 2.5% active. AID 1347043; note: % is set by controls: 0 for no effect and ±100 for the full control effect; nearly all actives have a fitted effect of over 65% in size
Target sequence (P08659 whole entry, looked up): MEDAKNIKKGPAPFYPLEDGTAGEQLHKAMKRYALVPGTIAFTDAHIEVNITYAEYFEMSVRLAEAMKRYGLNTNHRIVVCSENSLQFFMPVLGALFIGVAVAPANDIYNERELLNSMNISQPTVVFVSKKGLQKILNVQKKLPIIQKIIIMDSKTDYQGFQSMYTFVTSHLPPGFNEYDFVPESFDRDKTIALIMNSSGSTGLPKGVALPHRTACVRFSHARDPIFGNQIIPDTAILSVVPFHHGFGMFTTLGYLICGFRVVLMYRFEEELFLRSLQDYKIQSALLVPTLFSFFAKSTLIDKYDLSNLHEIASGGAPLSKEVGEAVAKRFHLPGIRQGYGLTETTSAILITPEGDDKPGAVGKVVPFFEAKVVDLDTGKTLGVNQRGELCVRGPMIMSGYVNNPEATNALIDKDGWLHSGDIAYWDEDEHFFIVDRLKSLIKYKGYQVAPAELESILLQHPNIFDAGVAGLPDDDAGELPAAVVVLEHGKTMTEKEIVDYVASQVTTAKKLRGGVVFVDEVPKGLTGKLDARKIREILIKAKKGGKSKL
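Purified 10nM P. pyralis luciferase with 10uM D-luciferin and 10uM ATP in 50mM Tris acetate pH 7.5, 10mM Mg acetate, 0.01% Tween-20, 0.05% BSA. qHTS titration; luminescence read by CCD imager.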
hNpr1 antagonist – human Npr1 receptor antagonism | AID 1347048 | P16066 | HEK293 hNpr1 GloSensor cGMP, ANP-stimulated luminescence | Potency, µM (series often up to 46.3 µM), without a hit: at the top dose activity change, negative = inhibition, most hits filed as inhibitors | 76,000 tested, 1.6% active; calls by dose curve; note: % is set by controls: 0 for no effect and ±100 for the full control effect; nearly all actives have a fitted effect of over 60% in size
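Compound pre-incubated 30 min at room temperature on GloSensor-loaded HEK293 cells stably carrying hNpr1 and the pGS-40F cGMP biosensor. Stimulation uses hNppA at 0.1 nM final; luminescence is taken at baseline and 20 min post-agonist.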
HEK cytotox – kills HEK 293 cells | HEK 293 viability, ATP luminescence (CellTiter-Glo), 48-72 h | Potency, µM (highest dose often 115 µM), without a hit: at the highest dose activity change, negative = cytotoxicity, actives largely listed as inhibitors | 94,000 tested, 6.6% active | AID 1345083; note: % is set by controls: 0 for no effect and ±100 for the full control effect; nearly all actives have a fitted effect of over 60% in size
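HEK 293 seeded at 250 cells/well receive compound via pintool. After 48 or 72 hr at 37 degree Celsius, 5% CO2 and 95% humidity, CellTiter-Glo is dispensed and luminescence read following 10 min at room temperature.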
FLuc SDR -ATP – binders stabilizing firefly luciferase, without ATP; shares compounds with FLuc inh-1; Purified FLuc-C-HiBiT, Nano-Glo HiBiT luminescence, no ATP; Potency, µM (titrated, usually from 32.7 µM), for the others: top-dose activation (signal gain), usual class: activators; 1,300 tested, 7.8% active; AID 1963318; note: nearly all actives have a fitted effect of over 55% in size
FLuc SDR ATP – binders stabilizing firefly luciferase, plus ATP; Potency, µM (highest dose often 32.7 µM), inactives show at the highest dose activation (gain of signal), most hits filed as activators; purified FLuc-C-HiBiT + ATP, HiBiT complementation luminescence; 1,300 tested, 8.7% active; AID 1963319; shares compounds with FLuc inh-1;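 note: signal reports ligand binding via conformational change of the enzyme rather than luciferase catalysis; % of control where 0% means no effect; nearly all actives have a fitted effect of over 55% in size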
FLuc inh-2 – blocks firefly luciferase enzymatic activity; 1,300 tested, 42% active; Potency, µM (doses to about 32.7 µM), for the others: at the top dose activity change, negative = inhibition, usual class: inhibitors; shares compounds with FLuc inh-1; purified FLuc-C-HiBiT enzyme, luciferin luminescence; note: % is set by controls: 0 for no effect and ±100 for the full control effect; nearly all actives have a fitted effect of over 70% in size
* marks the source's active call; other numbers are inactive results; i = inactive; ? = inconclusive; nt = no result given; [ ] = dose if it differs, or a comment. A selection: hits, their analogues and other compounds. The true share with any hit is near 11%. Unless noted, calls come from the whole dose curve; as a rule, active = well fitted curve in the direction sought with a large enough effect; inconclusive = small, poorly fitted or top-dose-only effect, or another doubt; inactive = no such curve, though single readings can be large; an effect the other way counts as inactive or inconclusive. Potency is the fitted concentration of half-maximal effect.

SMILES | 3T3 cytotox | FLuc inh-1 | hNpr1 antagonist | HEK cytotox | FLuc SDR -ATP | FLuc SDR ATP | FLuc inh-2
COc1ncccc1-c1ncc2c(n1)OCCN(Cc1ccc(F)cc1F)C2=O | ? | i | -7%[70.6 µM] | -29%[172 µM] | nt | nt | nt
COC(=O)CNC(=O)c1ccc2oc(-c3ccncc3)nc2c1 | -9%[138 µM] | nt | nt | -18%[172 µM] | nt | nt | nt
Cc1ccc(-c2cc(N3CCC(CNC(=O)c4ccc5nc[nH]c5c4)CC3)n[nH]2)cc1 | ? | 14µM* | -25% | ? | 20% | 15% | ?
COc1ccc(-c2noc([C@@H]3C[C@@H](O)CN3Cc3cc4ccccc4o3)n2)cc1 | -9%[174 µM] | 5µM* | ? | -11%[172 µM] | 18%[49.3 µM] | ? | 16µM*
CCNC(=O)c1cccc2c1CCN2S(=O)(=O)c1cccc(C)c1 | -23% | i | -28% | ? | nt | nt | nt
Cc1nn(-c2ccc(F)cc2)c(Oc2ccc(F)cc2F)c1CCC(=O)NC(C)C | ? | i | -6% | ? | nt | nt | nt
COc1ccc(C(=O)N2CCC(=O)N(C)C[C@H]3COc4cc(OC)ccc4[C@H]32)cc1 | ? | nt | nt | -17% | nt | nt | nt
CNC(=O)c1cccc(-c2cnc(NC(=O)c3cn(C)cn3)c3c2CCO3)c1 | nt | nt | nt | nt | 23%[49.3 µM] | ? | ?
Cc1ccc2nc(-c3ccc(NC(=O)C(F)(F)F)cc3)sc2c1 | nt | nt | nt | nt | 28% | ? | 0.79µM*
COc1cc(NC(=O)C[C@H]2NC(=O)c3ccccc3NC2=O)ccc1-n1nc(C)cc1C | i | i | -1% | 3% | nt | nt | nt
COCC(=O)NCCNC(=O)c1cccc(-c2cc(F)ccc2OC)c1 | -20% | nt | nt | 1% | nt | nt | nt
Cc1nc(-c2c3n(c(=O)n(CC(=O)Nc4ccc(C)c(F)c4)c2=O)CCCC3)no1 | -23% | i | 3% | -5% | nt | nt | nt
COc1ccc(-c2ccc(CN3CC(C)(NC(C)=O)C3)s2)cn1 | nt | nt | nt | nt | 17%[49.3 µM] | 12%[49.3 µM] | ?
CCOCCCNC(=O)C1CCCN1Cc1ccc(-c2cncnc2)cc1 (centres undefined) | -4% | nt | nt | i | nt | nt | nt
CC(NC(=O)C1CCN(C(=O)c2ncn3c2COC(c2ccc(Cl)cc2)C3)CC1)c1ccccc1 (centres undefined) | i | i | 4% | 2% | nt | nt | nt
COCCOCC(=O)N1CCOc2ccc(CN3CCc4ccccc4C3)cc2C1 | -19% | i | 3% | 4% | nt | nt | nt
COc1ccc(-c2nc3ccccc3o2)cc1NC(=O)c1cccnc1 | nt | nt | nt | nt | 18% | 11% | ?
CC1CCCCN1c1csc2ccc(F)cc2c1=O (centres undefined) | nt | nt | nt | nt | 29% | 19% | 8.8µM*
Cc1ccsc1[C@@H]1CCN(Cc2cccn2-c2cccnc2)C[C@H]1O | ? | i | -1% | ? | nt | nt | nt
Cc1nn(-c2ccc(C(C)(C)C)cc2)c(C)c1[C@@H]1C=C[C@@H](NC(=O)CCCC(=O)O)C1 | ? | 22µM* | -11%[70.6 µM] | -24%[172 µM] | 25%[49.3 µM] | ? | ?
COc1ccccc1-c1cc(-c2cccnc2)nc2c(C)noc12 | ? | i | 2%[70.6 µM] | -23%[172 µM] | nt | nt | nt
O=C(O)CCC(=O)N1CCC2(CC1)Cc1ccccc1N(C(=O)C1CCCC1)C2 | ? | nt | nt | -17% | nt | nt | nt
Cc1c(C(C)NC(=O)c2cc(=O)[nH]c(=O)[nH]2)cnn1-c1cccc2ccccc12 (centres undefined) | -38% | i | 0% | ? | nt | nt | nt
COc1ccc(OC)c(CN2CC[C@@H]3OCC(=O)N(C(C)C)[C@H]3CC2)c1 | ? | i | -24%[70.6 µM] | ? | nt | nt | nt
Cc1nc2c(c(-c3ccc(O)cc3)n1)CN(Cc1ccccc1OC(F)(F)F)CC2 | ? | i | -6% | ? | nt | nt | nt
Cc1cc2nc(-c3cccc(NC(=O)COc4ccc(C(C)C)cc4)c3)oc2cc1C | nt | nt | nt | nt | 28% | ? | ?

Screens (PubChem)
